These results are taken from ChEMBL document CHEMBL4513216, “Probing the Open Global Health Chemical Diversity Library for Multistage-Active Starting Points for Next-Generation Antimalarials” (ACS Infect Dis, 2020).

The structures appear in SMILES notation. About 8,600 (12%) of roughly 69,000 compounds showed an effect of 50% or more. The list comes from a sample in which strong results are over-represented; it also holds similar structures and randomly drawn compounds.

The experiment deals with Plasmodium berghei. Nature of the experiment: Screen against P. berghei liver stage (PbLuc), transformed with Luciferase, at 10uM. The class given is functional, HepG2. The note with it: tested at 10 uM.
Turning to `OCCCN1CCc2[nH]nc(C(c3ccccc3)c3ccccc3)c2C1`, the INHIBITION is 18.7%.
On to `CC1(C(N)=O)CCCN(c2cnccn2)C1` (stereo unspecified), for which the INHIBITION was determined as 53.2%.
With `COCC(=O)NCC1(COc2cccnc2)C[C@@H](O)[C@@H](O)C1` (stereo partly specified), the INHIBITION turned out to be 57.4%.
With `COCCN1C(=O)CCC12CCCN(Cc1ccccc1F)C2` (stereo unspecified) the figure was 44.5%; with `Cc1noc(C)c1C1CCCN1C(=O)CN1CC2(CCNCC2)OC1=O` (stereo unspecified), 36.8%; with `Fc1cnc(N2CCO[C@H]3[C@H](OCCN4CCCC4)CC[C@@H]32)nc1`, 4.68%.
As for `O=C1CN(Cc2cc(O)c3cccc(F)c3n2)CCN1C1CCCC1`, the INHIBITION is recorded as 37.7%.
As for `C[C@@]1(O)CCN(Cc2cc[nH]n2)C[C@H]1Oc1cccc(F)c1`, the INHIBITION is 66.4%.
With `c1coc(CN2CCCn3c(CN4CCOCC4)nnc3C2)c1` the figure was -4.26%; with `COc1ccc(C2=CCN(C(=O)CN(C)Cc3ccoc3)CC2)cc1`, 53.5%.
With `Cc1cc(C)n(C2CN(CC(=O)N(C)Cc3ccco3)C2)n1` the figure was 39.7%.
For the compound `CN(CCO)C1CCN(c2ncc3c(n2)CCN3c2ccccc2)CC1`, the INHIBITION is 22.3%.
`CCN(CCC(=O)OC)S(=O)(=O)c1cnc2c(c1)c(C)nn2C`: the INHIBITION was 35.1%.
`CCCn1[nH]c(CNc2cccc(Cl)c2)nc1=O`: the INHIBITION was found to be 46.4%.
Regarding `COCCCNc1ncc(-c2cccc(F)c2)c(-c2nccn2C)n1`, the INHIBITION is reported as 13.7%.
Take `CN(C(=O)CCC(F)(F)F)c1cccc2ncccc12`: the INHIBITION is recorded as 71.4%.
Regarding `COCCN1CCC(NCc2c(F)cccc2F)C1` (stereo unspecified), the INHIBITION is listed as 25.4%.
With `Cc1noc(CS(=O)(=O)C/C=C/c2ccccc2)n1`, the INHIBITION was found to be 60.2%.
As for `Cc1ccc(Nc2nccc(C3CCCN(CC(=O)N(C)C)C3)n2)nc1` (stereo unspecified), the INHIBITION is on record as 79.6%.
Regarding `Cn1c(C2CC2)nc2c1CCN(CC(=O)Nc1nccs1)C2`, the INHIBITION is listed as 11.9%.
On to `COCCN1CCN(Cc2ccc(C(C)=O)cc2)[C@H]2CS(=O)(=O)C[C@H]21`, for which the INHIBITION came out at 32.1%.
With `COCCCN1C(=O)CC[C@H]2CN(Cc3ncc[nH]3)CC[C@H]21` the figure was 38.8%; with `CN1CCN(CCC(F)(F)C(F)F)CC12CCNC(=O)CC2` (stereo unspecified), 49.9%.
As to `Cc1nnc2n1CCN(C(C)c1nnc(-c3cccs3)o1)C2` (stereo unspecified), the INHIBITION turned out to be 13.5%.
With `CC(C)Cn1ncc(C(=O)NS(=O)(=O)c2ccccc2)c1C1CC1` the figure was 79.7%; with `Cc1ccc(CN2CCC(NC(=O)c3scnc3C)CC2)cc1`, 40.9%.
Consider `O=C(Cc1n[nH]c2ccccc12)N1CCCCC1Cn1cccn1` (stereo unspecified), for which the INHIBITION came out at -31.5%.
For `Cc1nc(C)n(CC2CCCN2CCOc2ccccc2C#N)n1` (stereo unspecified), the INHIBITION is recorded as 17.4%.
Then `Cc1sc2nc(C(F)(F)F)nc(N3CCN(C)CC3)c2c1C`, with 65.8%; and `CCOC(=O)C1CC2(CCOCC2)N2CCC(=O)N12` (stereo unspecified), with 20.7%; and `Cc1cc(O)nc(C2CN(CC3(O)CCOCC3)CCO2)n1` (stereo unspecified), with -34.6%.
In the case of `CCn1ccc(-c2cc(C(=O)O)n3nc(C)c(Cl)c3n2)n1`, the INHIBITION was 12.3%.
Take `COCC(=O)N1CCCn2c(CN3CCCCC3)nnc2C1`: the INHIBITION came to 20.1%.
Take `Cc1nnc(SCCCNc2cc(C3CC3)ncn2)s1`: the INHIBITION came out at 58.8%.
Turning to `Cc1oc(-c2ccsc2)nc1CN1CCCC(c2ccnn2C)C1` (stereo unspecified), the INHIBITION was 66.3%.
Regarding `NC(=O)CN1CCCN(C(=O)Cc2ccc(Br)cc2)CC1`, the INHIBITION is given as 54.4%.
For `Cc1cc(NC(=O)CN(CC2CCOC2)C2CC2)no1` (stereo unspecified), the INHIBITION amounted to 21.5%.
Regarding `CN(C)C(=O)COCC1CN(Cc2ccsc2)Cc2nccn2C1` (stereo unspecified), the INHIBITION is listed as 46.2%.
With `CCC1CCCN(S(=O)(=O)c2cnc3onc(C)c3c2)C1` (stereo unspecified), the INHIBITION is on record as 9%.
On to `COc1cccc(CNCc2ccc(NC(=O)NC(C)C)cc2)c1`, for which the INHIBITION is listed as 29.4%.
For the compound `O=C(COC1CCCC1)Nc1ncn(CC(=O)N2CCCCCC2)n1`, the INHIBITION is on record as 8.75%.
For `C[C@@H]1CN(c2nc3c(cc2C(N)=O)CCC3)C[C@]1(C)O`, the INHIBITION is listed as -13.8%.
Consider `CN(C)CCN1CC[C@@H]2[C@@H]1CCN2C(=O)c1cccc(Cl)c1`, for which the INHIBITION is 40.4%.
As to `Cc1cnn(CC(C)NCc2nc(-c3ccccn3)no2)c1` (stereo unspecified), the INHIBITION is on record as 56.1%.
Regarding `O=C(COc1ccccc1F)NCC(O)(c1ccccc1)C1CC1` (stereo unspecified), the INHIBITION was found to be -22.7%.
With `Cc1ccc(NC(=O)CNC(C)CN2CCCCC2)c(F)c1` (stereo unspecified) the figure was 63.8%; with `CC(C)N(Cc1ccc(Cl)c(Cl)c1)C(=O)Cn1cncn1`, 9.55%; with `CS(=O)(=O)NCCCNC(=O)c1cccc(-n2cccc2)c1`, 13.4%.
Then `O=C(C1CCOCC1)N1C[C@H]2CCC[C@@]2(COc2ccccn2)C1`, with 13.6%; and `Cc1noc(C)c1CN1CCO[C@H]2[C@H](Oc3ncccc3F)CC[C@@H]21`, with 34.4%; and `Cc1noc(CCCc2nc(C3CCOC3)no2)n1` (stereo unspecified), with 5.87%.
As to `O=C(CNC(=O)N1CCc2c([nH]c3ccc(Cl)cc23)C1)NC1CCCC1`, the INHIBITION came to -6.91%.
Regarding `CCNc1cc2c(nn1)CCN(C(=O)c1cccnc1N(C)C)C2`, the INHIBITION was determined as 17.05%.
As to `Cc1c(C(=O)NCC(C)C)nnn1-c1cccc2c1CCN(C(C)C)C2`, the INHIBITION was 38%.
`CC(C(=O)Nc1ccc(N2CCCCC2)nc1)n1cncn1` (stereo unspecified): the INHIBITION was determined as 28.8%.
For the compound `O=c1[nH][nH]cc1-c1ccnc(NCCc2cccnc2)n1`, the INHIBITION turned out to be 59%.
Turning to `CCCN1C[C@@H]2CC[C@H]1CN(Cc1cccc(-n3cccn3)c1)C2`, the INHIBITION is on record as 48.2%.
`COc1cccc(-c2cc(C(=O)NCCn3nc(C)nc3C)[nH]n2)c1`: the INHIBITION is -13.6%.
For the compound `COc1ccc(CNCc2c(C(C)C)nn(C)c2N(C)C)cn1`, the INHIBITION is on record as 19.2%.
As to `COc1cccc(CCNC(=O)c2ccc(=O)n(C)c2)c1`, the INHIBITION was 24.2%.
Consider `Cc1nnc(CN(C)C2CCN(Cc3nc4ccccc4n3C)C2)o1` (stereo unspecified), for which the INHIBITION was -25.8%.
As for `Cc1cc(NC(=O)c2ccc(-n3ncc(C#N)c3N)cc2)n(C)n1`, the INHIBITION turned out to be 11.2%.
With `NC(=O)c1ccc(NC(=O)Cn2cc(I)cn2)cc1`, the INHIBITION is 40%.
With `CN1Cc2ccccc2CC2(CCN(CCO)CC2)C1=O` the figure was -9.23%; with `COc1ccc(Cc2nc3c([nH]2)CC(C)(C)CNC3=O)c(OC)c1`, 16.8%.
Consider `CCc1nc2c(c(N3CCOCC3)n1)CCN(C(=O)N1CCCC1)CC2`, for which the INHIBITION was found to be -28.4%.
With `O=C(C1CC1)N1CCCN(c2ncnc3c2CCNCC3)CC1` the figure was -20.6%; with `O=C(N1CCC(Nc2cccnn2)CC1)C1(c2ccc(F)cc2)CC1`, 30.2%; with `NC(=O)CN1CCC(c2cccc(Oc3ccccc3)n2)CC1`, -11.4%.
Consider `CS(=O)(=O)NC1CCCN(C(=O)c2cccnc2)C1` (stereo unspecified), for which the INHIBITION was -16%.
With `CCC1COCCN1C(=O)NCc1cccc(-c2cnn(C)c2)c1` (stereo unspecified) the figure was 21.2%; with `O=C(C[C@@H]1COC[C@H]2CN(Cc3ccccn3)C[C@@H]12)N1CCOCC1`, 33%; with `Cc1cc(C)cc(CCC(=O)N2CCN(c3cc(C)nc(N)n3)CC2)c1`, 80.5%.
With `CC(C)N1CCC2(CC1)C[C@@H](O)[C@H](c1ccccc1)NC2=O` the figure was 40%; with `Cc1cc(C(=O)CN(Cc2cccnc2)CC2CCCO2)c(C)[nH]1` (stereo unspecified), 10.7%; with `COc1ccc(-c2nc(C#N)c(N(C)C)o2)cc1S(=O)(=O)N1CCCC1`, -35.5%.
With `CC(=O)N(C)Cc1ncn2c1CN(C(=O)CC1CC1)CCC2` the figure was -31.2%; with `Cc1cc(C)cc(N(C)S(=O)(=O)c2cc(C(=O)O)cs2)c1`, 34.7%; with `O=C(O)COc1ccc(Cl)cc1CN1CCC2(CCOCC2)CC1`, 64.5%.
For `CN1CCN(c2ccccc2NC(=O)c2ccco2)CC1`, the INHIBITION is 50.4%.
With `CNS(=O)(=O)CC(=O)N(Cc1ccsc1)c1ccccc1` the figure was -2.69%.
Consider `O=C(NCC1CCC(c2ccnc3ncnn23)CC1)C1CC1` (stereo unspecified), for which the INHIBITION is given as 21.1%.
In the case of `COc1ccc(C)cc1CC(=O)NC(CC(=O)O)c1ccc(F)cc1` (stereo unspecified), the INHIBITION worked out at 58.3%.
Take `CCCn1c(=O)n(CCC(=O)N(C)Cc2ccc(C)o2)c2ccccc21`: the INHIBITION came to 83.2%.
On to `Cc1cccc(-n2cc3nc(N4CCC(C)CC4)[nH]cc-3c2=O)c1`, for which the INHIBITION is recorded as 23.4%.
In the case of `CS(=O)(=O)N1CC[C@H]2OCC[C@@]2(C(=O)NCC2CC2)C1`, the INHIBITION was 42.1%.
With `c1cncc(OCc2noc3c2CN(Cc2ccsc2)CC3)c1`, the INHIBITION was 56.1%.
Consider `CCC(=O)Nc1ccc2c(c1)CN(C(=O)c1ccco1)CC2`, for which the INHIBITION came to -46.6%.
As to `Cn1nc(C(=O)N2CCC(Oc3ccc(C#N)cn3)CC2)ccc1=O`, the INHIBITION worked out at 25.8%.
Take `CCOc1ccc(NC(=O)N2CCOC(C(N)=O)C2)cc1C` (stereo unspecified): the INHIBITION is reported as -5.08%.
Turning to `CC1CCCCN1CCNC(=O)c1scnc1Cl` (stereo unspecified), the INHIBITION is 0.411%.
In the case of `CC(C)(C)c1ncc(CNc2ccccc2Cn2cncn2)s1`, the INHIBITION turned out to be 60.6%.
For the compound `Cc1ccc(N(C)S(=O)(=O)c2cc(C(=O)O)cs2)cc1`, the INHIBITION is recorded as 52.5%.
For `O=C(c1ccc[nH]1)N1CCc2onc(COc3cccnc3)c2C1`, the INHIBITION is on record as 21.8%.
With `Cc1cc(C(=O)NCc2ccc(-c3n[nH]cc3C(=O)N(C)C)cc2)on1` the figure was 39.35%.
With `CN1CC2(CCN(Cc3cc(Cl)ccc3OCC(=O)O)CC2)OC1=O` the figure was 33.3%; with `CC(C)N(C)C(=O)c1ccc(CNc2cncc(Cl)n2)cc1`, 32.9%.
As for `O=C(O)[C@H]1C[C@H](C(=O)NCc2ccncc2)CN(CCC(F)(F)F)C1`, the INHIBITION is recorded as -78.5%.
Then `CN(C)Cc1cnc(C2CCN(C(=O)c3cc(F)cc(F)c3)C2)[nH]1` (stereo unspecified), with 2.05%; and `Cc1nn(C)c(C)c1C(=O)N1CCOCC1CC(=O)c1ccco1` (stereo unspecified), with 17.4%.
As to `Cc1ccc(CN2CCN(c3ncccc3C(N)=O)CC2CCO)cc1` (stereo unspecified), the INHIBITION stood at 36.5%.
